Among the test systems are HCT-15 colon; HT29 colon; SNB-75 CNS; SNB-19 CNS; U251 CNS; PC-3 prostate; SK-MEL-5 melanoma; LOX IMVI melanoma; SK-MEL-28 melanoma.
Assay in all cases: NCI-60 one-dose screen, 48 h (100 = growth as untreated, 0 = no growth, -100 = all killed)
Holding throughout (conditions): 10 µM unless noted

The panel holds about 83,000 compounds, 20% with a hit somewhere; the sample as a whole holds those more often.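 Plates (96-well) were seeded with cells, treated with compound at one concentration, and incubated for 48 hours before percent growth was determined.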 Unmarked numbers belong to inactive results. Active and inactive are the calls of the source. The calls were made as follows: active = growth percent below 10; inactive = the rest.

Consider `CC(C)CSc1nc(Nc2ccccc2)c(C#N)c(-c2ccc(F)cc2)n1`, for which the growth was 67.4% in the assay on HCT-15 colon; 50.7% with HT29 colon; -16.2% (active) in the assay with SNB-75 CNS; 5.61% (active) with SNB-19 CNS; -32.5% (active) with U251 CNS; 47.7% with PC-3 prostate. Besides, the results for the growth in the assay on SK-MEL-5 melanoma, with LOX IMVI melanoma and in the assay with SK-MEL-28 melanoma were 80.5%, 4.45% (active) and 84.5%, respectively.

On to `COc1cc(C(C)c2ccc3c(ccn3C)c2)cc(OC)c1OC` (stereo unspecified), for which the growth in the assay with HCT-15 colon was 15.9%; in the assay with HT29 colon it was 3.88% (active); in the assay on SNB-75 CNS, 47%; with SNB-19 CNS, 33.5%; in the assay with U251 CNS it was 14.4%; in the assay on PC-3 prostate, 23.2%. The figures for the growth in the assay on SK-MEL-5 melanoma, in the assay on LOX IMVI melanoma and in the assay on SK-MEL-28 melanoma were -51.8% (active), 23.2% and 67%, respectively.

`Cc1cccc2nc3c(n12)C(=O)C(=O)c1ccccc1-3`: the growth in the assay with HCT-15 colon is 40.8%; in the assay with HT29 colon it was 78%; in the assay with SNB-75 CNS, 136%; with SNB-19 CNS it was 61.3%; in the assay with U251 CNS it was 43%; with PC-3 prostate, 40.2%. Besides, the values for the growth with SK-MEL-5 melanoma, with LOX IMVI melanoma and in the assay with SK-MEL-28 melanoma were 30.2%, 6.44% (active) and 85.7%, respectively.

Regarding `COc1ccc(-c2cc(C(=O)N3N=C(c4ccc(N)cc4)CC3c3ccc(OC)cc3)c3cc(OC)ccc3n2)cc1` (stereo unspecified), the growth with HCT-15 colon is 22.2%; with HT29 colon it was 26.5%; with SNB-75 CNS, 70.3%; in the assay on SNB-19 CNS, 58.1%; in the assay on U251 CNS, 48.7%; with PC-3 prostate, 42.5%. Further, the growth in the assay on SK-MEL-5 melanoma is 67.3%; in the assay on LOX IMVI melanoma, 41.3%; in the assay on SK-MEL-28 melanoma it was 64.4%.

As to `O=C(Nc1nccs1)c1noc2ccccc12`, the growth in the assay with HCT-15 colon was 92.8%; with HT29 colon it was 99.5%; in the assay with SNB-75 CNS it was 87.9%; in the assay with SNB-19 CNS, 93.5%; with U251 CNS, 98.5%; in the assay with PC-3 prostate it was 80%. The growth with SK-MEL-5 melanoma is 91.5%; in the assay on LOX IMVI melanoma, 95.8%; in the assay with SK-MEL-28 melanoma, 103%.

With `C#C[C@@]1(O)[C@@H](CO)O[C@@H](n2cc(Br)c3c(N)ncnc32)[C@@H]1O`, the growth in the assay on HCT-15 colon was 2.93% (active); with HT29 colon it was 3.26% (active); in the assay on SNB-75 CNS, -36.2% (active); with SNB-19 CNS, 2.58% (active); in the assay on U251 CNS, -12.4% (active); with PC-3 prostate it was -2.77% (active). Also, the growth was 4.89% (active) with SK-MEL-5 melanoma, -56.8% (active) in the assay on LOX IMVI melanoma and 58.2% with SK-MEL-28 melanoma.

With `CC(=O)OCC1SC(OC(C)=O)C(NC(=O)/C=C/CCl)C(OC(C)=O)C1OC(C)=O` (stereo unspecified), the growth in the assay on HCT-15 colon was 100%; in the assay with HT29 colon it was 102%; in the assay on SNB-75 CNS, 93.8%; in the assay on SNB-19 CNS, 111%; in the assay with U251 CNS, 90.6%; in the assay with PC-3 prostate, 86.8%. Also, the growth with SK-MEL-5 melanoma is 87.7%; with LOX IMVI melanoma, 93.4%; with SK-MEL-28 melanoma, 112%.

In the case of `CN(C)CCCn1c2c(c3cc(-c4ccco4)ccc3c1=O)C(=O)c1ccccc1-2`, the growth was 54.4% in the assay on HCT-15 colon; 21% in the assay on HT29 colon; 62.4% with SNB-75 CNS; 69.2% in the assay with SNB-19 CNS; 80.4% in the assay on U251 CNS; 60% in the assay with PC-3 prostate. The growth in the assay on SK-MEL-5 melanoma is 78.3%; with LOX IMVI melanoma, 60.9%; with SK-MEL-28 melanoma it was 103%.

As for `N#Cc1ccc(C2C3=C(CCCC3=O)OC3=C2C(=O)c2ccccc2C3=O)cc1` (stereo unspecified), the growth is 74.5% in the assay with HCT-15 colon; 97.1% in the assay on HT29 colon; 62.6% with SNB-75 CNS; 105% with SNB-19 CNS; 70% with U251 CNS; 72.6% with PC-3 prostate. Further, the values for the growth in the assay on SK-MEL-5 melanoma, in the assay on LOX IMVI melanoma and with SK-MEL-28 melanoma were 61.1%, 9.4% (active) and 112%, respectively.

For the compound `COc1cc(-c2csc(NC(=O)Nc3ccc(C(F)(F)F)cc3)n2)cc(OC)c1OC`, the growth was 10.6% in the assay with HCT-15 colon; 3.06% (active) in the assay with HT29 colon; -12.1% (active) in the assay on SNB-75 CNS; 14.1% in the assay on SNB-19 CNS; 6.12% (active) in the assay with U251 CNS; 3.3% (active) in the assay with PC-3 prostate. For the same compound, the growth was -54.7% (active) in the assay with SK-MEL-5 melanoma, 4.24% (active) in the assay on LOX IMVI melanoma and 16.3% in the assay on SK-MEL-28 melanoma.

Consider `O=C1CS/C(=N/c2nnc(-c3ccc(O)cc3)s2)N1`, for which the growth with HCT-15 colon is 101%; in the assay on HT29 colon, 103%; in the assay with SNB-75 CNS, 111%; in the assay with SNB-19 CNS, 108%; with U251 CNS, 101%; in the assay on PC-3 prostate, 99.5%. Besides, the growth was 102% in the assay with SK-MEL-5 melanoma, 92.2% in the assay with LOX IMVI melanoma and 110% in the assay on SK-MEL-28 melanoma.

For the compound `N#Cc1ccc(N2Cc3cc(Cl)ccc3OC3=C2C(=O)N(Cc2ccccc2)C3=O)cc1`, the growth with HCT-15 colon is -44.9% (active); with HT29 colon, -47.3% (active); in the assay with SNB-75 CNS, 29.9%; in the assay with SNB-19 CNS, 69.1%; with U251 CNS it was -31.7% (active); in the assay on PC-3 prostate, 21.9%. Further, the figures for the growth in the assay with SK-MEL-5 melanoma, in the assay on LOX IMVI melanoma and with SK-MEL-28 melanoma were -31.5% (active), -91.6% (active) and -44.4% (active), respectively.

Take `C#CCOC(=O)[C@]1(C)CCC[C@]2(C)[C@H]3C[C@H]4C(C(C)C)=C[C@]3(CC[C@H]21)[C@@H]1C(=O)CCC(=O)[C@@H]14`: the growth was 92.6% with HCT-15 colon; 71.1% with HT29 colon; 90.3% in the assay with SNB-75 CNS; 86% in the assay with SNB-19 CNS; 87.6% in the assay with U251 CNS; 49.7% in the assay with PC-3 prostate. The growth with SK-MEL-5 melanoma was 85.5%; in the assay on LOX IMVI melanoma it was 78.8%; with SK-MEL-28 melanoma it was 95.3%.

For the compound `COCCOCCOCc1n(Cc2ccc3ccccc3c2)c2ccccc2[n+]1Cc1ccc2ccccc2c1`, the growth is 88.4% with HCT-15 colon; -5.47% (active) in the assay on HT29 colon; -4.1% (active) with SNB-75 CNS; 23% in the assay with SNB-19 CNS; 12.4% in the assay with U251 CNS; 5.49% (active) with PC-3 prostate. For the same compound, the growth in the assay with SK-MEL-5 melanoma is -91.9% (active); with LOX IMVI melanoma it was -26.6% (active); in the assay with SK-MEL-28 melanoma, 16.8%.

The values above are taken from PubChem BioAssay (NCI).
